Experimental data reported in PubChem BioAssay AID618 (Sanford-Burnham Center for Chemical Genomics, 2007).
Hit rate of the full screen: of about 87,000 compounds, about 540 (0.62%) were called active. The sample holds actives, similar compounds and a random draw of the others, so the mix is not that of the screen. No rule for the calls is given here. Results with a measured potency or affinity are listed apart.

assay: inhibitors of MT1-MMP promoter transcription, cell-based, luciferase reporter, luminescence (AID 618); details: MT1-MMP promoter luciferase reporter cells;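 also: actives suppress MT1-MMP promoter-driven transcription so potencies describe inhibitors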

SMILES	outcome
C=CCN1C(=NC(=O)CCCC(=O)O)SC2CS(=O)(=O)CC21 (stereo not drawn)	inactive
O=C(Nc1ccc(N2CCOCC2)cc1)c1cnsn1	active
Cc1ccn(Cc2n[nH]c(=S)n2Cc2ccccc2)n1	inactive
Cc1cccc(OCC(=O)Nc2ccc3c(c2)OCO3)c1C	inactive
COc1cccc(CSc2nc3sc(C)c(C)c3c(=O)n2Cc2ccco2)c1	inactive
Cc1ccc(-c2noc(-c3cccs3)n2)cc1	inactive
Cc1cccc(NC(=S)NNC(=O)CCn2nc(C)c([N+](=O)[O-])c2C)c1	inactive
Cc1ccc(CNC(=O)[C@H]2C[C@@H]2[C@H](NP(=O)(c2ccccc2)c2ccccc2)c2ccccc2)o1	inactive
C=CCc1cccc(/C=N/n2c(C)nnc2C)c1O	inactive
N#CC1=C(N)Oc2cc(O)ccc2C1c1ccccc1 (stereo not drawn)	inactive
COc1ccc(NC(=O)NCCCN2CCc3ccccc3C2)cc1	inactive
O=C(CN(CC1CCCO1)C(=O)CCC(=O)Nc1nccs1)NCc1ccc2c(c1)OCO2 (stereo not drawn)	inactive
Cc1cnc(C(=O)Nc2ccc(N3CCOCC3)cc2)cn1	inactive
CCOc1ccc(-c2cc(CCCC(=O)Nc3cccc(OC)c3)no2)cc1	inactive
CCCC(=O)Nc1ccc(NC(=O)c2ccccn2)cn1	inactive
CC1(C)CC(=O)C2=C(C1)Nc1ccccc1NC2c1cccnc1 (stereo not drawn)	inactive
CCCCC(=O)c1ccc(O)cc1O	inactive
Cc1cn(Cc2ccccc2)c(=O)[nH]c1=O	inactive
COc1cccc(-c2cc(C(=O)Nn3cnnc3)c3ccccc3n2)c1	inactive
Cc1ccc2nc(NC(=O)c3ccc(Cl)s3)sc2c1	inactive

SMILES	outcome
CNC(=O)CCc1nc(-c2ccc(C(C)(C)C)cc2)no1	inactive
CCN(C(=O)Cc1ccc(Br)cc1)C1CCCCC1	inactive
Nc1cccc(-c2nc3ccccc3[nH]2)c1	inactive
COc1ccc(NS(=O)(=O)c2cc(OC)ccc2NC(=O)c2cc(C)oc2C)cc1	active
O=C(CSc1ncnc2ccccc12)N1CCN(c2ccccc2)CC1	inactive
COc1cccc(NC(=O)C(=O)N2CCOCC2)c1	inactive
CCOC(=O)N1CCC(NC(=O)C2CCN(S(=O)(=O)N3CCC(C)CC3)CC2)CC1	inactive
Cc1ccc(S(=O)(=O)Nc2cccc3ncccc23)s1	active
O=C(Nc1cc(C(F)(F)F)ccc1N1CCOCC1)c1c(F)c(F)c(F)c(F)c1F	inactive
CC1=CC(C)(C)Nc2ccc(OC(=O)CN3C(=O)C4CCCCC4C3=O)cc21 (stereo not drawn)	inactive
COc1ccc(C2CC(=O)n3c(nc4ccccc43)S2)cc1OC (stereo not drawn)	inactive
CCOc1ccc2nc(NC(=O)c3cnc(C)cn3)sc2c1	inactive
CCN=c1scc(C)n1/N=C/c1ccsc1	inactive
O=C(N1CCOCC1)n1nnc2ccccc21	inactive
Cc1cc(C)n(C(=O)CN2C(=O)c3ccccc3C2=O)n1	inactive
CCOC(=O)c1sc(NC(=O)c2cncc(Br)c2)nc1C	inactive
CC1CCN(C(=O)COc2ccccc2F)CC1	inactive
O=C(Nc1ccc(F)cc1)c1ccccc1	inactive
COc1cccc(N2CCN(c3ncnc4c3[nH]c3ccc(F)cc34)CC2C)c1 (stereo not drawn)	active
O=C(CSc1nnc(CNC(=O)c2cccs2)o1)NCCc1ccccc1	inactive

SMILES	outcome
Cc1cc(C)n(-c2nnc(C)n2/N=C/c2cc(Br)ccc2OCc2ccccc2)n1	inactive
CC(=O)Nc1cccc(Oc2ccc(-c3noc(C)n3)cc2)c1	inactive
CN(C)c1ncc(C2=C(Cl)C(=O)C(N3CCCC3)=C(Cl)C2=O)s1	inactive
CCCn1c(=O)c2ccccc2n2c(SCC(=O)c3cc(C)n(CCOC)c3C)nnc12	inactive
O=C(Cn1nc(C(=O)O)c2ccccc2c1=O)NCCC1=CCCCC1	inactive
CCOCCn1c(CN2CCN(CC)CC2)nc2c1c(=O)n(C)c(=O)n2C	inactive
COc1ccc(-c2nnn(CC(=O)NCc3ccccc3)n2)cc1OC	inactive
Cc1ccc2ccc(C3C(=O)c4ccccc4C3=O)nc2c1	inactive
Cc1cc(C)cc(NC(=O)CCn2ccnc2C)c1	inactive
COc1cc(C2C(C#N)=C(C)NC3=C2C(=O)CC(C)(C)C3)cc(OC)c1O (stereo not drawn)	inactive
COC(=O)C12CC3CC(C1)CC(n1cnc(Cl)n1)(C3)C2	inactive
COc1ccc(-c2nc(-c3cccs3)c(-c3cccs3)[nH]2)cc1O	inactive
CC1=CCC(C(=O)O)C(C(=O)Nc2nc3ccc(S(C)(=O)=O)cc3s2)C1 (stereo not drawn)	inactive
CCN(CC)CCCNC(=O)c1cc(-c2ccc(Cl)cc2)on1	inactive
CSc1ccccc1N=CC1=C(O)CC(C)(C)CC1=O	inactive
O=C(Oc1ccc(Br)cc1)c1cncc(Br)c1	inactive
O=C(COC(=O)c1cccs1)c1ccc2ccccc2c1	inactive
COC(=O)CSc1nc(-c2ccc(F)cc2)cc(C(F)(F)F)n1	inactive
